# According to PubChem BioAssay AID686979 (National Center for Advancing Translational Sciences (NCATS), 2013):
# Values joined by “and” are separate entries in the source; they are usually repeats but may differ in a detail not shown here. Identical values can stand only once. Out of some 420,000 compounds screened, about 50,000 (12%) were called active. About 26% were inconclusive and are not listed. Calls follow the shape of the dose curve; as a rule, active = well fitted inhibition curve with a large enough effect; inconclusive = small, poorly fitted or top-dose-only effect; inactive = flat fitted curve, though single readings scatter. Many of the other results were omitted from the sample, so actives are more common in it than they were.
# Experiment: qHTS for Inhibitors of human tyrosyl-DNA phosphodiesterase 1 (TDP1): qHTS in cells in presence of CPT; also: nearly all actives have a fitted effect of over 55% in size
# Settings: chicken DT40 Tdp1-/-;hTDP1 cells + 20 nM CPT, ATP luminescence, 48 h; series mostly up to 46.2 µM; activity change, negative = growth inhibition: at the top concentration
# Procedure, shortened: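 Cell growth measured by CellTiter-Glo luminescence after a minimum 48 h, 37 C compound exposure with 20 nM CPT in Tdp1-knockout DT40 cells stably expressing hTDP1, seeded 400/well; qHTS titration format.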
# % is scaled to controls: 0 for no effect and ±100 for the full control effect; potency is read from the fitted curve at half-maximal effect.
SMILES,Potency,"activity change, negative = growth inhibition"
COc1ccccc1CNC(=O)C1CCN(C(=O)[C@@H]2Cc3ccccc3CN2)CC1,–,-4.36% (inactive)
O=S(=O)(c1ccc2nc(NCc3ccccc3Cl)ccc2c1)N1CCCCC1,10.3 µM (active),–
O=C(CCS(=O)(=O)c1ccccc1)N(Cc1cccnc1)c1nc2c(F)cccc2s1,3.66 µM (active),–
CCCCNC(=O)C(C)N(CCN(C)C)C(=O)CCCN1C(=O)NC(c2ccc(Cl)cc2)C(C(=O)OCc2ccccc2)=C1C (configuration not stated),20.6 µM (active),–
COc1ccc(NC(=O)NCc2ccc3c(c2)OCO3)c(OC)c1,–,9.94% (inactive)
Cc1cc(/C=C2/SC(=O)N(CC(=O)N3CCCC3)C2=O)c(C)n1C,–,10.4% (inactive)
O=S(=O)(c1cnccc1N1CCN(/N=C/c2ccc(Br)cc2)CC1)N1CCCCC1,18.4 µM (active),–
c1ccc(-c2ccc3c(c2)NC(C2Nc4cc(-c5ccccc5)ccc4O2)O3)cc1 (configuration not stated),–,-2.09% (inactive)
COc1ccccc1-c1n[nH]nc1C1=CC(=O)CC(C)(C)C1,inactive,–
COC(=O)Nc1nc2ccc(Sc3ccccc3)cc2[nH]1,651 nM (active) and 360 nM (active) and 517 nM (active),–
O=C(CSc1nc2ccccc2c(=O)n1Cc1ccc(F)cc1)NCC1CCCO1 (configuration not stated),–,-24.9% (inactive)
CN(C(=O)COc1ccccc1)c1nnc(-c2ccncc2)s1,–,-6.56% (inactive)
Cc1cc(NC(=O)CS(=O)(=O)c2cn(C)c3ccccc23)no1,–,-8.42% (inactive)
Cc1cccc(C)c1N1C(=O)CN(Cc2ccccc2)C1=S,–,-6.5% (inactive)
CCCCn1c(SCC(=O)N2CCC(C(=O)OCC)CC2)nc2cc(S(N)(=O)=O)ccc21,–,-9.44% (inactive)
CC(NC(=O)c1ccccc1)C(=O)Nc1ccccc1 (configuration not stated),–,4.22% (inactive)
CCC(C)NC(=O)C1c2ccccc2Oc2ccccc21 (configuration not stated),–,-14.2% (inactive)
Cc1ccc(S(=O)(=O)N(CCc2ccccc2)c2ccc3c(c2)C2CC3CCN2C(=O)OCc2ccccc2)cc1 (configuration not stated),20.6 µM (active),–
Cc1csc2nc(COC(=O)c3cccc(N(C)C)c3)cc(=O)n12,–,-24.8% (inactive)
CCc1nc2sc3c(Cl)ncnc3c2c2c1CCCC2,–,9.75% (inactive)
O=C(CSc1ncc(CO)n1Cc1ccc(F)cc1)NCc1ccco1,–,-8.88% (inactive)
COCCN(C(=O)c1ccco1)c1nnc(-c2ccc(OC)cc2)s1,–,-8.51% (inactive)
C[C@@H]1CN([C@@H](C)CO)C(=O)c2cc(Br)cnc2O[C@@H]1CN(C)C(=O)C1CCCCC1,–,-6.47% (inactive)
COc1ccc(-n2nc(C(=O)NCC(=O)N3CCCCCC3)c3ccccc3c2=O)cc1Cl,18.4 µM (active),–
Cc1cccc(N2CC(C)Cn3c2nc2c3c(=O)n(CC(=O)OCc3ccccc3)c(=O)n2C)c1 (configuration not stated),23.1 µM (active),–

SMILES,Potency,"activity change, negative = growth inhibition"
CC(=O)Nc1ccc(-c2ccnc3c2CC(C(=O)NC(C)C)O3)cc1 (configuration not stated),–,-23.4% (inactive)
COc1ccccc1C(=O)NCc1nnc(SC(C)C(=O)Nc2nccs2)n1C (configuration not stated),–,-3.89% (inactive)
COC(=O)CSc1nc(C2CC2)nc2ccccc12,–,-15.9% (inactive)
COC(=O)c1cc(OCC(=O)NC2CCCc3ccccc32)cc(C(=O)OC)c1 (configuration not stated),–,2.26% (inactive)
Cc1cccc(NC(=O)COC(=O)CCc2ccccc2)c1C,–,-6.21% (inactive)
Cc1ccc(NS(=O)(=O)c2ccc3c(c2)NC(=O)CO3)cc1,–,-25.8% (inactive)
Cn1c(=N)n(CC(O)c2cccs2)c2ccccc21 (configuration not stated),–,0.351% (inactive)
COCCCNS(=O)(=O)c1cccc(S(=O)(=O)c2cccc(S(=O)(=O)NCCCOC)c2)c1,inactive,–
COc1ccc(CCNC(=O)CCCn2c(=O)c3ccccc3n(Cc3ccc(C)cc3)c2=O)cc1OC,23.1 µM (active),–
COCCNC(=O)C1CCN(S(=O)(=O)c2ccc3c(c2)OCCO3)CC1,–,-10.3% (inactive)
COCCNC(=O)C1C(=O)Nc2ccccc2C(=O)N1c1ccc2c(c1)OCCO2 (configuration not stated),inactive,–
COC(=O)c1ccc(CNC(=O)c2ccc3oc(C(C)C)nc3c2)cc1,–,-27.4% (inactive)
COc1ccc(S(=O)(=O)NCC(c2ccc(N(C)C)cc2)N2CCCC2)cc1 (configuration not stated),–,-7.81% (inactive)
C=CCOC(=O)C1=C(C)NC(SCC(=O)OCC)=C(C#N)C1c1ccc(C)cc1 (configuration not stated),–,-22.3% (inactive)
O=C(Nc1ccc(S(=O)(=O)N2CCOCC2)cc1)C1CCN(S(=O)(=O)c2ccc(Cl)cc2)CC1,16.4 µM (active),–
CN1CCC(=NNC(=O)c2ccc(N(Cc3ccc(Cl)cc3)S(C)(=O)=O)cc2)CC1,–,4.52% (inactive)
NC1=NC(c2ccc([N+](=O)[O-])cc2)N(c2ccc(F)cc2)C(N)=N1 (configuration not stated),–,-21.7% (inactive)
C[N+]1(CC(O)COc2ccccc2)CCN(C(=O)c2ccc([N+](=O)[O-])cc2)CC1 (configuration not stated),–,6.42% (inactive)
O=C(Nc1ccc(NC(=O)c2cccs2)cc1)c1ccc2ccccc2c1,–,-3.7% (inactive)
Cc1ccc(C)c(N2C(=O)N(Cc3c(F)cccc3Cl)c3ccccc3S2(=O)=O)c1,18.4 µM (active),–
CCn1c(Cc2cccs2)nnc1SCC(=O)c1ccc(C)cc1,11.2 µM (active),–
CC(C)=CCc1ccc(O)c(=O)cc1C(C)C,20.6 µM (active),–
C#CC(C)(C)NC(=O)CSc1nc2c(c(=O)n(C)c(=O)n2C)n1CCCC,–,-13% (inactive)
Cc1ccc(COc2ccc(/C=N/NC(=O)CN3CCCCC3)cc2)cc1,–,4.47% (inactive)
CN1CC(O)c2cc(N=NC(N)=O)c(O)cc21 (configuration not stated),–,-15.8% (inactive)

SMILES,Potency,"activity change, negative = growth inhibition"
COc1ccc(Nc2ncnc3sc(-c4ccccc4)cc23)c(OC)c1,–,-21.8% (inactive)
COc1ccc(C2NC(=O)N(C)C3=C2C(=O)N(c2ccc(C(=O)O)cc2)C3)cc1 (configuration not stated),–,-7.11% (inactive)
Cn1c(SCC(=O)N2CCCC2)nnc1-c1cccs1,–,-4.1% (inactive)
CC1(C)CC(=O)c2cc(C(=O)NCc3ccccc3)c(=O)[nH]c2C1,–,-12.3% (inactive)
O=C(NCCCN1CCOCC1)c1ccc([N+](=O)[O-])cc1[N+](=O)[O-],–,-28% (inactive)
O=C1/C(=C\c2ccccc2Cl)SC(=S)N1CCC(=O)N1CCCc2ccccc21,6.51 µM (active),–
Cc1[nH]c(C)c(S(=O)(=O)N2CCC(C)CC2)c1C(=O)N1CCCC1,–,-6.25% (inactive)
CCCCOc1ccc(CON(C(C)=O)C(C)=O)cc1Cl,–,-14.4% (inactive)
Cn1c(=O)c(Sc2ccc(Cl)cc2)c(O)c2ccccc21,–,5.09% (inactive)
O=C(CN1CCOC1=O)N1CCCC(Nc2ccc(F)c(F)c2)C1 (configuration not stated),–,5.44% (inactive)
CN1CCN(c2ccc([N+](=O)[O-])c(Sc3nc4ccccc4[nH]3)c2)CC1,–,-29.7% (inactive)
CCOc1ccc(-n2c(SCC(=O)Nc3cc(C(=O)O)ccc3Cl)nc3ccccc3c2=O)cc1,–,-13.7% (inactive)
CC(Oc1ccc(Br)cc1)C(=O)NCC(c1ccco1)N1CCCCC1 (configuration not stated),–,-24.4% (inactive)
COC(=O)C1=C(C)N(Cc2ccccc2)C(=NCCCOC(C)C)N[C@H]1c1ccccc1,6.51 µM (active),–
Brc1ccc(-c2n(-c3ccccn3)c3ccccc3[n+]2-c2ccccn2)cc1,18.4 µM (active),–
O=C1c2ccccc2-c2ccccc2NC1O (configuration not stated),–,11.2% (inactive)
O=S(=O)(Nc1ccc2[nH]ncc2c1)c1ccccc1Cl,–,-15.7% (inactive)
O=C(Nc1ccc(-c2cscn2)cc1)C1CCCN(Cc2ccc(CO)o2)C1 (configuration not stated),–,-16.9% (inactive)
CCC(=O)Nc1ccc(C(=O)N2CCN(C(=O)c3ccco3)CC2)cc1,–,-9.24% (inactive)
Cn1nnnc1SCC(=O)Nc1sccc1C(N)=O,–,-10.4% (inactive)
COc1ccc(S(=O)(=O)n2cnc3ccccc32)c(C)c1,18.4 µM (active),–
CCc1cc(C(=O)Nc2nnc(C3CC3)s2)sc1C,–,-2.49% (inactive)
CC(C)c1cc(C(=O)N2CCOc3ccc(CN4CCC(Oc5cccnc5)CC4)cc3C2)n[nH]1,–,-19.6% [at 9.04 µM] (inactive)
O=C1CCC[C@@H]2CC(N3CCCCC3)C[C@@H]3CCN1[C@H]23 (some centres not stated),–,0.158% (inactive)
CCC1C(=O)c2ccccc2N(C)C1=O (configuration not stated),–,15.8% (inactive)

SMILES,Potency,"activity change, negative = growth inhibition"
O=C(O)c1ccccc1-c1ccccc1C(=O)Nc1cccc2ccccc12,–,1.67% (inactive)
Cc1c(CN2CCC(C)CC2)c(=O)n(-c2ccccc2)n1C,–,-3.32% (inactive)
CCC(Cc1ccccc1)NC(=O)C1CCCCC1 (configuration not stated),–,-15.5% (inactive)
O=[N+]([O-])c1ccc(NC(=S)N2CCN(c3ccccn3)CC2)cc1,16.4 µM (active),–
COc1cc(C)nc(N2CCCC(C(=O)NCC(C)C)C2)n1 (configuration not stated),–,-14.4% (inactive)
COCC(C)n1c(SCC(=O)NC2CCCCC2C)nc2ccccc2c1=O (configuration not stated),–,-14.7% (inactive)
CCOc1ccc(C2CC(=O)c3c([nH]c(C(=O)OCc4ccccc4)c3C)C2)cc1 (configuration not stated),13 µM (active),–
O=C(CN1CCN(c2ccc(Cl)cc2)CC1)c1ccccc1,–,-26.7% (inactive)
O=C(CCNS(=O)(=O)c1ccccc1)NCCSc1ccc(Br)cc1,–,-23% (inactive)
COc1ccccc1NC(=O)N(O)C1(C#N)CCCCC1,–,5.21% (inactive)
O=C(CN1CCOCC1)N1CCCc2c1c(=O)oc1ccc(OCc3ccccc3)cc21,18.4 µM (active),–
COc1ccc(OC)c(NC(=O)Cc2cccs2)c1,–,-28.1% (inactive)
COc1ccc(S(=O)(=O)N2CCOC2CNC(=O)C(=O)NCc2ccncc2)cc1OC (configuration not stated),–,3.82% (inactive)
COc1ccc(/C=N/NS(=O)(=O)c2ccc(NC(C)=O)cc2)cc1,–,-22.2% (inactive)
C=C(C)C1CC=C(CO)CC1 (configuration not stated),–,15.1% (inactive)
CCOC(=O)Cc1ncccc1C(=O)Nc1ccc(OC)cc1,–,7.57% (inactive)
CCOc1ccc(N(CC)S(=O)(=O)N2CCCC(C(=O)NCc3ccc(SC)cc3)C2)cc1 (configuration not stated),23.1 µM (active),–
O=C(c1cccs1)N1C[C@H](n2cc(C3CC3)nn2)[C@@H](O)C[C@@H]1c1ccccc1,–,-0.33% (inactive)
COC1=CC(=O)OC(c2ccc(OC)cc2)C1 (configuration not stated),–,10.2% (inactive)
CCCNC(=O)CCn1cc(-c2ccc(OC)cc2)nc1CCN,–,-18.8% (inactive)
COc1ccc(C(=O)N2CCCN(C)CC2)c(OC)c1,–,-4.48% (inactive)
COc1ccccc1NC(=O)CSc1nnc(Cc2cccn2C)n1-c1ccc(F)cc1,–,-7.4% (inactive)
